This is part of a sample that, as a whole, favours compounds with a hit. Of some 83,000 tested, about 20% had one in any assay.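 Growth was measured after 48 h exposure to one concentration of compound in 96-well plates. Values under 10 count as active.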 Values without a mark were called inactive. Activity calls are given as the source filed them.

Growth data for nine molecules are collected here from PubChem BioAssay (NCI).

Experiment in all cases: NCI-60 one-dose screen, 48 h (100 = growth as untreated, 0 = no growth, -100 = all killed)
Holding throughout (conditions): 10 µM unless noted

Assay [1] concerns SR leukemia.
Assay [2] concerns RPMI-8226 leukemia.
Assay [3] concerns OVCAR-8 ovarian.
The subject of assay [4] is OVCAR-5 ovarian.
In assay [5] the test system is OVCAR-4 ovarian.
The subject of assay [6] is SK-OV-3 ovarian.
Assay [7] concerns IGROV1 ovarian.
The subject of assay [8] is OVCAR-3 ovarian.
The test system of assay [9] is HS 578T breast.
The test system of assay [10] is NCI/ADR-RES ovarian.
Assay [11] relates to T-47D breast.
Assay [12] relates to BT-549 breast.
For assay [13], the system named is MDA-MB-435 melanoma.
Assay [14] concerns SW-620 colon.
The subject of assay [15] is MCF7 breast.
Assay [16] has as its system HCT-116 colon.
The subject of assay [17] is HCC-2998 colon.
The test system of assay [18] is KM12 colon.

As for `Oc1ccccc1/C=N/NC(=S)NC1CC2C=CC1C2` (stereo not drawn), the growth was 30.1% in [1]; 63.5% in assay [2]; 84.3% in assay [3]; 109% in assay [4]; 78.1% in [5]; 95.7% in assay [6]. In addition, the growth in [7] was 62.2%; in assay [8] it was 67.4%; in [9], 98.2%; in [10], 0.723% (active); in [11] it was 79.9%; in assay [12], 61%. Also, the growth is 11.9% in assay [13]; 45.5% in [14]; 80.7% in assay [15]; 42.9% in [16]; 66.5% in assay [17]; 53% in assay [18].
Take `C=C1c2nc3ccccc3n2C=C(c2ccc(Cl)cc2)N1Cc1ccccc1`: the growth in assay [1] was 23.7%; in assay [2], 35.3%; in assay [3] it was 75.6%; in assay [4], 99.9%; in [5], -8.06% (active); in assay [6] it was 83.4%. In addition, the growth is 106% in [7]; 92.2% in [8]; 87% in assay [9]; 79.4% in assay [10]; 66% in assay [11]; 142% in assay [12]. Further, the growth in assay [13] was 98.1%; in [14], 86.9%; in assay [15], 63%; in assay [16], 63%; in assay [18], 86.9%.
Turning to `O=C(O)COc1ccc(-c2cssc2=S)cc1`, the growth is 54.8% in assay [1]; 113% in assay [2]; 101% in assay [3]; 98.7% in assay [4]; 103% in assay [5]; 108% in assay [6]. The growth was 112% in assay [7]; 122% in [8]; 105% in [9]; 108% in [10]; 95.5% in [11]; 116% in assay [12]. Further, the growth in [13] was 102%; in [14], 107%; in assay [15], 93.2%; in [16], 109%; in assay [17] it was 125%; in [18] it was 109%.
For `CCOC(=O)c1c(NS(=O)(=O)c2ccc(C)cc2)sc2c1CCC1(C2)OCCO1`, the growth in assay [1] is 94.3%; in assay [2] it was 86.7%; in assay [3] it was 95.7%; in assay [4] it was 88.8%; in assay [5], 91.4%; in [6], 90.1%. Further, the growth in assay [7] was 109%; in assay [8], 103%; in assay [9], 81.3%; in assay [10], 98%; in assay [11], 81.3%; in [12], 93.8%. Also, the growth in assay [13] is 101%; in assay [14], 90.7%; in assay [15] it was 93.2%; in assay [16], 95.9%; in assay [18] it was 88.8%.
With `N[C@@H]1CCN(C(=O)c2cc3cc(Cl)c(F)c(F)c3[nH]2)C1`, the growth in assay [1] was 88.3%; in [2], 96%; in [3], 96.3%; in assay [4], 90.3%; in assay [5] it was 96.5%; in assay [6], 89.3%. Also, the growth is 80.7% in assay [7]; 97.6% in assay [8]; 87.5% in [9]; 103% in assay [10]; 82.2% in assay [11]; 1.7% (active) in assay [12]. For the same molecule, the growth in [13] was 97.3%; in assay [14], 96.6%; in assay [15] it was 94.5%; in [16], 92.8%; in assay [17], 96.1%; in [18], 98.8%.
As for `Nc1nc(Nc2cc(Cl)cc(Cl)c2)nn1S(=O)(=O)c1ccc2ccccc2c1`, the growth was 46.3% in [1]; 66.5% in assay [2]; 40.6% in assay [3]; 68.3% in assay [4]; 72.5% in assay [5]; 59.5% in assay [6]. Besides, the growth in assay [7] was 20.3%; in assay [8] it was 60.1%; in assay [9] it was 40.5%; in assay [10], 37.1%; in [11], 46%; in [12], 90.7%. Further, the growth in assay [13] is 77.5%; in assay [14], 67.6%; in [15], 32.8%; in assay [16], 33.5%; in assay [18] it was 21.9%.
With `COc1cc2c(c(OC)c1OC)-c1ccc(N)c(=O)cc1[C@@H](NC(C)=O)CC2`, the growth in assay [1] was 20%; in assay [2], 27.2%; in assay [3] it was 16.6%; in [4] it was 40.5%; in assay [5], 51%; in assay [6], 23.9%. In addition, the growth in assay [7] was 1.05% (active); in assay [8], -54.2% (active); in [9], 19.6%; in assay [10], 75.6%; in [11], 59.7%; in assay [12], -12.6% (active). Also, the growth was 6.15% (active) in assay [13]; 22.7% in [14]; 14.9% in [15]; 1.6% (active) in [16]; -20.1% (active) in assay [18].
`Fc1ccc(Nc2ncnc3ccc(-c4cnc5[nH]ccc5c4)cc23)cc1Cl`: the growth in assay [1] was -26.1% (active); in [2], -17.9% (active); in assay [3] it was -28% (active); in assay [4], 8.66% (active); in assay [5] it was -61% (active); in assay [6] it was 15.3%. For the same molecule, the growth in [7] was -37.8% (active); in [8] it was -73.7% (active); in assay [9], -12.6% (active); in [10], 14%; in assay [11], -35.3% (active); in assay [12], 20.3%. Besides, the growth was 51.8% in [13]; 4.35% (active) in assay [14]; 9.34% (active) in [15]; -36.3% (active) in assay [16]; 34% in [17]; 23.3% in [18].
As for `CN1CCN(CCCOc2ccc3nc(Nc4ccc(Cl)c(C(F)(F)F)c4)ccc3c2)CC1`, the growth is 2.08% (active) in [1]; 18.1% in assay [2]; 73.6% in assay [3]; 72.1% in [4]; 66.6% in [5]; 91.4% in [6]. In addition, the growth in [7] is 46.2%; in assay [8], 59.3%; in assay [9], 46%; in [10], 62.8%; in [11], 76.7%; in [12], 102%. Also, the growth in assay [13] is 59.6%; in [14] it was 0.0049% (active); in [15], 27.1%; in assay [16], 26.3%; in [17] it was 6.68% (active); in assay [18] it was 28.8%.
